Among all 290,000 compounds or so, about 27,000 (9.3%) were called active. The sample holds actives, similar compounds and a random draw of the others, so the mix is not that of the screen. Values without a mark were called inactive. Cut-off read from the data, not from the text of the source: active = inhibition mostly above about 28% (no sharp cut-off); inactive = mostly below about 43%.

The nature of this test: A qHTS for Small Molecule Inhibitors of Shiga Toxin. Note: 0% is about no effect. As to conditions: Vero cells, Shiga toxin protein synthesis inhibition reporter; at 38.7 µM, hits give high values. On the technique in general: In qHTS, concentration-response curves come from the screen itself.
Broadly, the inhibition is the relative decrease from the control value, in per cent. With `CCC(C)N1C(=S)SC(C)(C)C1N(O)C(=O)NC1CCCCC1` (configuration not stated), the inhibition is -10.6%. For `Cc1ccccc1Nc1nc(N)nc(CSc2ccccc2)n1`, the inhibition was 87.7% (active). For the compound `CC(=O)Nc1cccc(-c2csc(Nc3cccc(C)n3)n2)c1`, the inhibition was 103% (active).

Turning to `COc1ccc(C(C)NC(=O)C23CC4CC(CC(C4)C2)C3)cc1` (configuration not stated), the inhibition was -10.2%. In the case of `C/C(=N\NC(=O)c1ccccc1F)c1ccccn1`, the inhibition was 61.3% (active). `Cc1cc(OC(C)C(=O)NC2CC(C)(C)NC(C)(C)C2)c2c(C)cc(=O)oc2c1` (configuration not stated): the inhibition is -4.82%. For the compound `COc1cc(Cl)c(C)cc1NC(=O)CN1CCCCCC1`, the inhibition was 14.2%. Turning to `COC(=O)c1ccc(C(NC(=O)OCc2ccccc2)/C(C)=C/[C@@H](C)C(=O)NCc2ccc(OC)c(OC)c2)cc1` (some centres not stated), the inhibition is -13.4%.

Consider `Cc1cccc2nc(CNc3ccc(F)cc3)cn12`, for which the inhibition is 66.5% (active).

On to `COc1cccc(CNS(=O)(=O)c2csc(C(N)=O)c2)c1`, for which the inhibition was 9.09%. On to `CC(C)C(=O)Nc1c(C(=O)c2ccc(F)cc2)oc2ccccc12`, for which the inhibition was -3.91%.

On to `Cc1ccc(OCC(=O)NCCCNC(=O)c2cccnc2)cc1C`, for which the inhibition is -10.2%.

In the case of `O=C(C1CC(=O)N(C2CCCCC2)C1)N1CCN(c2ccccc2)CC1` (configuration not stated), the inhibition is 27.8%.

On to `CCn1nnnc1SCC(=O)Nc1ccc(N(C)C)cc1`, for which the inhibition is 44.2% (active). As for `CCCOc1ccc(Cc2c(O)nc(N)[nH]c2=O)cc1C`, the inhibition was 1.67%. Consider `Cc1c(CC(=O)N2CCN(C(=O)C3COc4ccccc4O3)CC2)c(=O)oc2c(O)c(O)ccc12` (configuration not stated), for which the inhibition was 6.52%. Next, `S=C(c1ccc(-c2ccccc2)o1)N1CCCCC1`: 98.2% (active); `CSCCNC(=O)c1ccc2nc(Cc3ccccc3F)oc2c1`: 49.7% (active); `CCOC(=O)c1cc(OC(=O)c2ccccc2Cl)n(-c2ccccc2)n1`: 35.8%. For the compound `CS(=O)(=O)Nc1cccc(-c2cn3ccccc3n2)c1`, the inhibition was 87%. As for `c1ccc2sc(C3CCCNC3)nc2c1` (configuration not stated), the inhibition is 69.9% (active). Regarding `O=C(/C=C/c1ccc(N2CCOCC2)cc1)c1ccccc1`, the inhibition is 68% (active). On to `COCCNC(=O)c1ccc2c(c1)ncn2-c1ccc(C)c(Cl)c1`, for which the inhibition is 19.9%. Regarding `Cn1c(NC(=O)c2ccccc2)nc2ccccc21`, the inhibition was 43.5% (active). Take `CCOc1ccc(NC(=O)N(CC(C)C)CC(C)C)cc1`: the inhibition is 26.1%. On to `CC(=O)Oc1ccc2c(=O)oc(-c3ccc([N+](=O)[O-])cc3)nc2c1`, for which the inhibition is -6.54%. With `CCCCCCSc1nsc(N)n1`, the inhibition was 59.2% (active). On to `Cc1ccc(NC(=S)NCCc2ccc(Cl)cc2)c(C)c1`, for which the inhibition is 13.6%. In the case of `CCO[C@@H]1OC(C(=O)NCc2nc3ccccc3[nH]2)=C[C@H](C2CCCCC2)[C@H]1CCCO`, the inhibition was -8.66%. For `O=c1[nH]c(=O)n(Cc2ccco2)c2c1C(C(F)(F)F)(C(F)(F)F)N=C(c1ccco1)N2`, the inhibition was 58.8% (active). In the case of `COc1ccccc1C(=O)CSc1cccc[n+]1[O-]`, the inhibition is -1.48%. For the compound `O=C(Nc1ccc2ccccc2c1)Nc1ccc2snnc2c1`, the inhibition was 1.94%. Next, `C/C(=N\NC(=O)c1cccnc1)c1ccc(-c2ccccc2)cc1`: 20.1%; `S=C(NCCC1=CCCCC1)Nc1ccccc1`: 72.2% (active). In the case of `COc1cccc(CNC(=O)C2CCCN(S(=O)(=O)N3CC(C)CC(C)C3)C2)c1` (configuration not stated), the inhibition is -1.73%. On to `CSc1ccc(CCNC(=O)CS(=O)(=O)Cc2nc(-c3ccccc3F)oc2C)cc1`, for which the inhibition was -3.45%.

In the case of `COC(=O)C(C)n1cnc2c(nnn2-c2ccc(F)cc2)c1=O` (configuration not stated), the inhibition is 8.93%. Regarding `CCOc1ccc(NC(=O)Nc2cc(C)ccc2OC)cc1`, the inhibition is 29.4% (active).

Consider `COc1ccc(/C=C2\SC(=S)N(CCC(=O)Nc3ccccn3)C2=O)cc1OC`, for which the inhibition was -13.3%. `O=C(CN(CC1CCCO1)C(=O)CNS(=O)(=O)c1ccc(Cl)cc1)NCc1ccccc1` (configuration not stated): the inhibition is -14%. Consider `CC1=NOC(=O)/C1=C\c1ccccc1`, for which the inhibition was -4.49%. As to `COc1ccc(C(=O)CN(C(=O)c2ccc(Cl)cc2)N2C(=O)c3ccccc3C2=O)cc1`, the inhibition was -9%.

On to `CCCCC(c1nnnn1CS(=O)(=O)c1ccc(C)cc1)N1CCC(C(N)=O)CC1` (configuration not stated), for which the inhibition is -8.35%.

For `Cc1ccc(-n2c(SCC(=O)N3CCC(C(=O)O)CC3)nc3ccccc3c2=O)cc1C`, the inhibition was 45.4% (active). Next, `Cc1ccc(S(=O)(=O)N2CCN=C2SCc2c(F)cccc2Cl)cc1`: -2.63%; `O=C(CC1C(=O)NCCN1CC(c1ccccc1)c1ccccc1)NCC1CCOCC1` (configuration not stated): 16.2%. Regarding `Cc1c2cnn(CC(=O)NCCCN3CC(C)CC(C)C3)c(=O)c2c(C)n1Cc1ccc(Cl)cc1` (configuration not stated), the inhibition was 10.2%. Consider `Cc1cccc(NC(=O)C2CCCN(C(=O)NCc3ccccc3)C2)c1C` (configuration not stated), for which the inhibition was 14.7%. Under `COc1ccc(-c2nnc3ccc(SCc4ccccc4)nn23)cc1` stands 9.35%. Consider `O=C(COC(=O)c1ccccn1)Nc1cccc2ccccc12`, for which the inhibition is -15.8%. On to `Cn1c(=O)c2c(SCC(=O)NCC3CCCO3)nc(CC(C)(C)C)nc2n(C)c1=O` (configuration not stated), for which the inhibition is -7.65%. Regarding `Cc1cccc(C)c1OCC(=O)NC(Cc1c[nH]c2ccccc12)C(=O)O` (configuration not stated), the inhibition was -4.32%. As for `COc1cccc(OCc2nnc3n2N=C(c2ccccc2)C(CC(=O)O)S3)c1` (configuration not stated), the inhibition is -9.17%. In the case of `CCSc1nsc(NC(=O)Nc2ccccc2OC)n1`, the inhibition is 27.4% (active). On to `CCOC(=O)c1c(-c2ccc(-c3ccccc3)cc2)csc1NC(=O)CCC(=O)O`, for which the inhibition was -3.4%.

In the case of `COC(=O)c1ccc(N2CCOCC2)c(NC(=O)c2ccc3c(c2)OCCO3)c1`, the inhibition was 17.9%. As for `COc1cccc(CNC(=O)c2n[nH]c3ccccc23)c1`, the inhibition is 31.3% (active). Next, `CC(C)NC(=O)C(c1ccc(F)cc1)N(C(=O)CCC(=O)Nc1ccccn1)c1ccccc1F` (configuration not stated): -8.5%; `CC(NC(=O)CNC(=O)Cc1cccc2ccccc12)c1ccc(S(N)(=O)=O)cc1` (configuration not stated): -8.32%. On to `Cc1cc(NC(=O)Nc2ccccc2)n(-c2ccccc2)n1`, for which the inhibition was 34.6%. Under `CCOc1cc(-c2noc(CCCC(=O)NC3CCCCC3)n2)ccc1OC` stands -9.28%; under `O=C(COc1ccc(S(=O)(=O)N2CCOCC2)cc1Cl)N1CCOCC1`, -5.97%. On to `Cc1cc(=O)[nH]c(N/N=C/c2c(C)nn(-c3ccccc3Cl)c2Cl)n1`, for which the inhibition is 47%. As for `C=CCC1(CC=C)CCCN1C(=O)c1cc(COc2ccc(-n3cncn3)cc2)on1`, the inhibition is 40.9%.

As to `COC(=O)Cc1[nH]n(-c2nc3ccccc3s2)c(=O)c1C(C)=Nc1ccc(OC)cc1`, the inhibition is 38.9%.

Take `Cc1cc(C)n(S(=O)(=O)c2cccc([N+](=O)[O-])c2)n1`: the inhibition was -4.69%. Consider `COc1cc(NC(=O)c2cccnc2SC)cc(OC)c1`, for which the inhibition was 10.8%. As for `Cc1ccc(C(=O)N/C(=C/c2cccnc2)C(=O)O)cc1`, the inhibition was 14.9%. With `C=C(C)CNC(=S)Nc1ccc(S(=O)(=O)Nc2cnc3ccccc3n2)cc1`, the inhibition is 6.75%. Turning to `Cc1ccc(S/C(=N\S(=O)(=O)c2ccc(Cl)cc2)c2ccccc2)cc1`, the inhibition is 11.1%.

For the compound `Cc1nc2sc3c(c2c(=O)n1NC(=O)CCl)CCCC3`, the inhibition is -6.21%. Under `O=C(NCc1ccncc1)C(=O)NCC1OCCN1S(=O)(=O)c1ccc(Br)cc1` (configuration not stated) stands -17%; under `CCOC(=O)c1c(-c2ccccc2)oc2cc(Br)c(O)c(C=O)c12`, 3%; under `Cc1ccc(NC(=O)c2oc(=O)c3ccccc3c2-c2ccccc2)c(C)c1`, -10.4%. As for `CCCCc1nc2ccccc2c(=O)n1NC(=O)c1c(O)c2cccc3c2n(c1=O)CC3`, the inhibition was 28.4%. Next, `COC(=O)[C@@H]1CC(O)CN1C(=O)C12CC3CC(CC(C3)C1)C2` (some centres not stated): 4.2%; `COc1cc(OC)c(C(=O)Nc2ccccc2-c2ccccc2)cc1OC`: -5.65%.

As for `CC(=O)c1sc(NC(=O)CCCOc2ccccc2C)nc1C`, the inhibition is -15.8%. Consider `Cc1cc(-c2ccc(S(=O)(=O)N3CCN(c4cccc(C(F)(F)F)c4)CC3)s2)on1`, for which the inhibition was -3.9%.

Take `COC(=O)CSc1nc2ccccc2c(=O)n1Cc1ccccc1`: the inhibition is -8.77%. `CCNC(=O)c1sccc1-n1cccc1`: the inhibition is -7.99%. Consider `CCOC(=O)CNc1nc(Cl)nc(Nc2ccc(OC)cc2OC)n1`, for which the inhibition was 26.8%. For `CC1CCN(CC(=O)c2c[nH]c3ccccc23)CC1`, the inhibition was 15.1%. For the compound `Cc1cnc(CN(C)C(=O)C2CCC(=O)N(CCc3cccc(F)c3)C2)[nH]1` (configuration not stated), the inhibition was -1.92%. In the case of `Cc1c(Cl)cnc(NC(=O)COC(=O)c2ccc(S(=O)(=O)NCc3ccco3)cc2)c1Cl`, the inhibition was -13.9%.

As to `C=CCNc1nc(N)c([N+](=O)[O-])c(NC2CCCCC2)n1`, the inhibition was 14.1%. Consider `Cc1nc(COc2cccc(Cl)c2)sc1C(=O)/C=C/N(C)C`, for which the inhibition is 48.6%. Take `COc1ccc(-c2cc(C(F)(F)F)nc(SCCC(=O)NCc3ccco3)n2)cc1`: the inhibition was 25.3% (active). `COC(=O)c1cccc(NS(C)(=O)=O)c1`: the inhibition was 7.52%.

Take `CCN1CCN(C(=O)CSc2ccc(C)cc2)CC1`: the inhibition is 52.4%. With `COc1ccc2c(c1)CCc1c(C(=O)N3CCc4ccccc4C3)noc1-2`, the inhibition was 26.1%.

Turning to `Cn1c(=O)[nH]c(=O)c2c1nc(Br)n2CCCCSc1nc2ccccc2o1`, the inhibition is 39.4%. Under `CCCNC(=O)C(=O)Nc1cc2c3c(c1)CCC(=O)N3CCC2` stands 5.83%; under `O=c1c(-c2ccccc2Cl)c[nH]n1-c1ccccc1`, 9.18%.

As for `Cc1ccc(C(=O)NCC(=O)NCc2cc(=O)n(C)c(=O)n2C)cc1`, the inhibition is -10.2%. Next, `CCc1ccc(NC(=O)CN2C(=O)CSC2=O)cc1`: 53.9% (active); `COc1ccc(CCNCc2c(-c3ccccc3)n(C)c3ccccc23)cc1`: 11.5%.

The values are drawn from PubChem BioAssay AID2315 (National Center for Advancing Translational Sciences (NCATS), 2010).
